Measurements reported in PubChem BioAssay AID1159580 (chemical genetic matrix, 2015).
The campaign covered roughly 5,500 compounds. About 2,000 (36%) were called active. Another 18% or so got no clear call; they are omitted. Rule as the data show it: active = normalized growth mostly below about 0.91 (no sharp cut-off); inconclusive = no clear call, values can overlap the other calls; inactive = mostly above about 0.92. The list shows a part of the results.

Experiment: chemical genetic growth profiling, strain panel (AID 1159580);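 also: tested at 20 µM; growth read once vehicle control cultures reached saturation at 30 °C; 1 = growth at the plate median or of vehicle wells; lower values mean less growth of the strain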
Conditions: S. cerevisiae deletion strains, growth OD
[1] = locus YAL013W, strain DEP1, stronger effect = lower value
[2] = locus YAL040C, strain CLN3, stronger effect = lower value
[3] = locus YCL061C, strain MRC1 (second series), stronger effect = lower value
[4] = locus YDR363W, strain ESC2, stronger effect = lower value
[5] = locus YER002W, strain NOP16, stronger effect = lower value
[6] = locus YJR075W, strain HOC1, stronger effect = lower value
[7] = locus YNL175C, strain NOP13, stronger effect = lower value
[8] = locus YNL197C, strain WHI3, stronger effect = lower value
[9] = locus YNL224C, strain SQS1, stronger effect = lower value
[10] = locus YOR083W, strain WHI5 (second series), stronger effect = lower value
[11] = locus YPL055C, strain LGE1, stronger effect = lower value
[12] = locus YPL241C, strain CIN2, stronger effect = lower value

Measured: normalized growth

N[C@@H](Cc1ccc(O)c(I)c1)C(=O)O
inactive: [1] 0.997 | [2] 0.991 | [3] 1 | [4] 1.01 | [5] 1.02 | locus YGR078C, strain PAC10, stronger effect = lower value 1.01 | locus YGR229C, strain SMI1, stronger effect = lower value 1.01 | [6] 0.991 | locus YMR307W, strain GAS1, stronger effect = lower value 0.992 | locus YNL153C, strain GIM3, stronger effect = lower value 1 | [7] 1 | [8] 0.997 | [9] 1.01 | [10] 1.02 | [11] 0.979 | [12] 0.993

N[C@@H](Cc1c[nH]c2ccc(O)cc12)C(=O)O
inactive: [1] 1.02 | [2] 0.959 | [3] 1.01 | locus YDR150W, strain NUM1, stronger effect = lower value 1.03 | [4] 1.01 | [5] 1 | [6] 1.01 | locus YMR263W, strain SAP30, stronger effect = lower value 0.997 | [7] 1.03 | [8] 1 | [9] 1.01 | locus YNL322C, strain KRE1, stronger effect = lower value 1.01 | [10] 1.02 | [11] 1.03 | [12] 1
